According to PubChem BioAssay (NCATS):
Values joined by “and” are separate entries in the source; they are usually repeats but may differ in a detail not shown here. Equal entries are not always repeated. Records with an inconclusive call do not appear. A call without a number means that no potency is given here. Active and inactive are the calls of the source. Unless noted, calls follow the shape of the dose curve; as a rule, active = well fitted curve in the direction sought with a large enough effect; inconclusive = small, poorly fitted or top-dose-only effect, or another doubt; inactive = no such curve, though single readings can be large; an effect the other way counts as inactive or inconclusive.

Key:
[1] = P-glycoprotein substrates identified in KB-3-1 adenocarcinoma cell line, qHTS therapeutic library screen (AID 1346986); also: nearly all actives have a fitted effect of over 60% in size;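 also: potency is read from the fitted curve at half-maximal effect; potency is for cytotoxicity meaning loss of cell viability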
Method in brief: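 Viability by CellTiter-Glo after 72 h compound exposure at 37 degree C, 5% CO2. Cytotoxic call: curve class -1.1 to -2.4, maximum response >50%, AC50 < 10 uM, compared across KB-3-1 and P-gp-overexpressing KB-8-5-11.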

[2] = qHTS to identify inhibitors of the type 1 interferon - major histocompatibility complex class I in skeletal muscle: primary screen against the NCATS Mechanism Interrogation Plate v5.0 (MIPE) Libary (AID 1347411); also: nearly all actives have a fitted effect of over 65% in size
Method in brief: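 HLA-B HiBit myoblasts, dexamethasone-free medium + 4 ng/ml IFN-b, 24 h compound, 11-pt 1:3 from 46 uM final. Readout: Nano-Glo HiBiT lytic luminescence after 10 min lysis, RT.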

[3] = Primary qHTS for inhibitors of nuclear receptor binding SET domain protein 2 (NSD2) in an isogenic RCH-ACV NSD2 p.E1099K mutant (9B) (AID 1645876); also: nearly all actives have a fitted effect of over 70% in size; also: potency is read from the fitted curve at half-maximal effect
[4] = Primary qHTS for inhibitors of nuclear receptor binding SET domain protein 2 (NSD2) in an RCH-ACV wild type WT cells (2C) (AID 1645877); also: nearly all actives have a fitted effect of over 70% in size; also: potency is read from the fitted curve at half-maximal effect
[5] = molecular target: Glutathione peroxidase 1 (Homo sapiens) (UniProt P07203); assay: Primary qHTS Assay for Inhibitors of Recombinant Selenoprotein Glutathione Peroxidase 1 (GPX1) (AID 1845191); also: nearly all actives have a fitted effect of over 65% in size
Sequence of Glutathione peroxidase 1 (Homo sapiens) (P07203 whole entry, looked up): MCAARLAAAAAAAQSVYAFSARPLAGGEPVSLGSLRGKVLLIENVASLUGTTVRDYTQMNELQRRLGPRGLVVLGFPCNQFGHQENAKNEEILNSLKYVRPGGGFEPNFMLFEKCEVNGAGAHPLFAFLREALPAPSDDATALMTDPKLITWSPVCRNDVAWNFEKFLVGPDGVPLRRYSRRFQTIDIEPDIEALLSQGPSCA
Method in brief: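 GR-coupled readout: NADPH consumption tracked by fluorescence, ex 340/em 450 nm, at t=0 and after 15 min at RT. Final mix 10 nM GPX1, 1 mM GSH, 0.5 mM CHP, 0.5 mM NADPH, 100 nM GR, 0.01% BSA, following 30 min enzyme–compound preincubation.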

[6] = molecular target: Phospholipid hydroperoxide glutathione peroxidase GPX4 (Homo sapiens) (UniProt P36969); assay: Primary qHTS Assay for Inhibitors of Recombinant Selenoprotein Glutathione Peroxidase 4 (GPX4) (AID 1845192); conditions: outcome: dose series up to 50 µM unless noted; also: nearly all actives have a fitted effect of over 65% in size
Sequence of Phospholipid hydroperoxide glutathione peroxidase GPX4 (Homo sapiens) (P36969 whole entry, looked up): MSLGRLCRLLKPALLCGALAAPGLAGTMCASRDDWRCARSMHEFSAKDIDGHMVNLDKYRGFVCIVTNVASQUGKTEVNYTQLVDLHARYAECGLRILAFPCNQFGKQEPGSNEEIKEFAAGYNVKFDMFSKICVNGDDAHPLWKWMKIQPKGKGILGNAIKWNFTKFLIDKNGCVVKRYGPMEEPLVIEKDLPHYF
Method in brief: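 Steps: GPX4 plus compound, 30 min RT; add GR/GSH/NADPH master mix; start with cumene hydroperoxide; read 340/450 nm fluorescence at 0 and 15 min. Finals were 200 nM GPX4, 1 mM GSH, 0.5 mM CHP, 0.5 mM NADPH, 100 nM GR.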

[7] = P-glycoprotein substrates identified in KB-8-5-11 adenocarcinoma cell line, qHTS therapeutic library screen (AID 1346987); also: nearly all actives have a fitted effect of over 65% in size; also: potency is read from the fitted curve at half-maximal effect
Method in brief: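 In this qHTS, P-gp-rich KB-8-5-11 cells received library compounds across a concentration range. Viability was quantified by luminescence after 72 h at 37 degree C.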

[8] = molecular target: Calcium and integrin-binding protein 1 (Homo sapiens) (UniProt Q99828); assay: Primary qHTS for Identification of Calcium Integrin Binding Protein 1 (CIB1) Competitor (AID 1508620);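 also: GST tagged CIB1 binding a fluorescein labelled alphaIIb integrin peptide tracer; top concentration of the series differs between compounds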
Sequence of Calcium and integrin-binding protein 1 (Homo sapiens) (Q99828 whole entry, looked up): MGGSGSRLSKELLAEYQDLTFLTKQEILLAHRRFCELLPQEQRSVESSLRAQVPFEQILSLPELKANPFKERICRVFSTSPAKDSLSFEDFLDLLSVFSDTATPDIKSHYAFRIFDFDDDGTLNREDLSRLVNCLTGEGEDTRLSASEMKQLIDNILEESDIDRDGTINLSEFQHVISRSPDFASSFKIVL
Method in brief: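 Fluorescence polarization competition: GST-tagged CIB1 (1 uM final) preincubated with compound 15 min at room temperature, then FITC-labelled alphaIIb peptide (100 nM final) added. After 15 min at room temperature, polarization read at Ex 480/Em 540.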

[9] = qHTS drug screen for cell cycle checkpoint inhibitors in PARPi-resistant BRCA-mutant ovarian cancer cell lines. (AID 1963452; calls by dose curve); conditions: PEO1/OlaR viability, CellTiter-Glo luminescence, 96 h, stronger effect = lower value
Method in brief: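 PEO1, PEO4 and PEO1/OlaR ovarian cancer cells, 600 per well, exposed 96 h at 37C to a dilution series. Viability read by CellTiter-Glo luminescence, normalized to DMSO and empty wells; activity summarized as Z-AUC.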

[10] = measured here: PEO1 parental Z-AUC

CCc1c(C(=O)NNC(=O)[C@@H](O)c2cc(F)cc(F)c2)ccc(O)c1C
Potency [1]: inactive | Potency [2]: inactive | Potency [3]: inactive | Potency [4]: inactive | Potency [5]: inactive | Potency [6]: inactive

CN1CCN(c2nc(C3=C(c4c[nH]c5ccccc45)C(=O)NC3=O)c3ccccc3n2)CC1
Potency [1]: inactive | Potency [7]: inactive | Potency [3]: 16.4 µM (active) and 16.6 µM (active) | Potency [4]: 14.8 µM (active) | Potency [5]: inactive | Potency [6]: inactive

CC(C)CN(CC(=O)N(CCCN1CCCC1=O)CC(N)=O)C(=O)CNCCc1ccccc1F
Potency [1]: inactive | Potency [7]: inactive | Potency [3]: inactive | Potency [5]: inactive

Cc1cc(Nc2cc(C)c(C#N)c(NC(C)CCCC(C)(C)O)n2)n[nH]1 (configuration not stated)
Potency [1]: 1.46 µM (active) | Potency [7]: 1.3 µM (active) | Potency [3]: 1.03 µM (active) | Potency [5]: inactive

O=C1OC(/C=C/c2ccccc2)=NC/1=C\c1cccnc1
Potency [1]: inactive | Potency [7]: inactive | Potency [3]: inactive | Potency [4]: inactive | Potency [5]: inactive

CCCCCCCCCCCCCCCCOCCCOP(=O)(O)COC(CO)Cn1ccc(N)nc1=O (configuration not stated)
Potency [1]: 8.2 µM (active) | Potency [2]: inactive | outcome [8]: inactive | Potency [4]: 18.6 µM (active) | Potency [6]: inactive | Z-AUC [9]: 0.0641 (inactive) | Z-AUC [9, 10]: -0.362 | Z-AUC ([9]; measured here: PEO4 Z-AUC): -0.397

BrC1C(Br)C(Br)C(Br)C(Br)C1Br (configuration not stated)
Potency [1]: inactive | Potency [7]: inactive | Potency [3]: inactive | Potency [4]: inactive | Potency [5]: inactive

COc1cc2ncnc(Sc3nnc(C)s3)c2cc1OC
Potency [1]: 18.4 µM (active) | Potency [7]: 16.4 µM (active) | Potency [3]: 2.91 µM (active) | Potency [4]: 3.26 µM (active) | Potency [5]: inactive

N#Cc1cccc(CN2CCC(N(Cc3cccnc3)C(=O)Nc3ccccc3-c3ccccc3)CC2)c1
Potency [1]: inactive | Potency [7]: inactive | Potency [5]: inactive

Cc1cc(/C=c2/sc3nc4ccccc4n3c2=O)c(C)n1-c1ccccc1
Potency [1]: inactive | Potency [2]: inactive | Potency [5]: inactive | Z-AUC [9]: 0.302 (inactive) | Z-AUC [9, 10]: 0.332 | Z-AUC ([9]; measured here: PEO4 Z-AUC): 0.429
